We go through five compounds from PubChem BioAssay.

A short description of assay [1]: Wnt pathway potentiators raising nuclear beta-catenin – imaging, WNT3A-conditioned medium, mouse C2C12, NPC library, primary screen (AID 1117326). The following applies: stronger effect = higher value.
Assay [2] is described as follows: stimulators of insulin release from INS-1E, primary screen, cell-based, 5 mM glucose, NPC library (AID 1117329;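 active = compound raises insulin release from rat beta cells at 5 mM glucose, no numeric limit stated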). The settings on record: rat INS-1E insulin secretion, at 10 µM, stronger effect = higher value.
A short description of assay [3]: growth inhibition of GSK3B-pretreated HCT116 cells – cell-based, CellTiter-Glo, 0.2 to 20 µM (AID 1117336;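 active = compounds lowering colon cancer cell viability after pretreatment blocking the GSK3B kinase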). The settings on record: HCT116 viability after GSK3B inhibitor, at 20 µM, stronger effect = higher value. A general note: In ATP-based viability assays light output follows the ATP content of the culture.
A short description of assay [4]: inhibition of endothelial tube formation, primary screen, imaging, VEGF stimulated, CD31 staining, tube area, NPC library (AID 1117340;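 active = compound that reduces growth-factor-driven endothelial tube area in a mixed cell culture, no cutoff stated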). The following applies: VEGF-stimulated ADSC/ECFC co-culture, at 10 µM, stronger effect = higher value.
Assay [5] in a line: GLP1 release stimulators, primary, NCI-H716, NPC library (AID 1117341;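 active = compound raises GLP1 secretion from the human gut endocrine cells, with no numeric limit stated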). The following applies: NCI-H716 cells, at 10 µM, stronger effect = higher value.
A short description of assay [6]: HCT116 colon cancer cell growth inhibition, primary screen, CellTiter-Glo luminescence, NPC library (AID 1117342;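 active = compounds that lower survival of HCT116 colon cancer cells in the luminescence readout, no numeric limit stated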). The settings on record: at 20 µM (top of the series).
Assay [7] is described as follows: reduced SW480 viability measured with CellTiter-Glo, NPC library, primary (AID 1117343;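 active = compounds that lower viability of the colon cancer cells in the luminescence readout, with no numeric limit stated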). The settings on record: CellTiter-Glo luminescence; at 20 µM (top of the series) unless noted.
Assay [8] in a line: NPC library primary testing for decreased DLD-1 cell viability via CellTiter-Glo (AID 1117346;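 active = compounds that lower survival of DLD-1 colon cancer cells in the luminescence readout, no cutoff given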). The settings on record: DLD-1 viability, CellTiter-Glo luminescence; at 20 µM (top of the series).
Assay [9] can be described thus: viability loss in pontine glioma line – cell-based, SU-DIPG-XVII, MIPE5.0, CellTiter-Glo, qHTS, dose response (AID 1347060; cut-off not given, nearly all actives have AC50 up to about 26 µM). The following applies: CellTiter-Glo ATP luminescence.
Assay [10] is described as follows: viability loss in pontine glioma line – cell-based, SU-DIPG-XIII, MIPE4.0, CellTiter-Glo, qHTS, dose response (AID 1347061; cut-off not given, nearly all actives have AC50 up to about 37 µM;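 note: cells exposed to compound for 48 hours before readout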). The following applies: CellTiter-Glo ATP luminescence.
The nature of assay [11]: viability loss in pontine glioma line – cell-based, SU-DIPG-IV, MIPE4.0, CellTiter-Glo, qHTS, dose response (AID 1347063; cut-off not given, nearly all actives have AC50 up to about 30 µM;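 note: compound exposure lasted 48 hours before the viability readout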). The following applies: CellTiter-Glo ATP luminescence.
Assay [12] is described as follows: growth inhibition of DIPG cells – cell-based, MIPE5.0 library, qHTS (AID 1347068; cut-off not given, nearly all actives have IC50 up to about 30 µM). The following applies: SU-DIPG-XXV viability.
The target of assay [13] is NAD(+) hydrolase SARM1 (Homo sapiens) (UniProt Q6SZW1). Description: blocking NAD cleavage by SARM1 SAM-TIR – cell lysate, NAD-Glo luminescence (AID 1508614;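 active = compound whose remaining NAD level is above about 45 nM, limit read from the data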;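 note: higher remaining NAD means stronger inhibition of SARM1 NADase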). The following applies: SAM-TIR HEK293T lysate NADase, at 1 µM, stronger effect = higher value.
Chain of NAD(+) hydrolase SARM1 (Homo sapiens) (Q6SZW1 whole entry, looked up): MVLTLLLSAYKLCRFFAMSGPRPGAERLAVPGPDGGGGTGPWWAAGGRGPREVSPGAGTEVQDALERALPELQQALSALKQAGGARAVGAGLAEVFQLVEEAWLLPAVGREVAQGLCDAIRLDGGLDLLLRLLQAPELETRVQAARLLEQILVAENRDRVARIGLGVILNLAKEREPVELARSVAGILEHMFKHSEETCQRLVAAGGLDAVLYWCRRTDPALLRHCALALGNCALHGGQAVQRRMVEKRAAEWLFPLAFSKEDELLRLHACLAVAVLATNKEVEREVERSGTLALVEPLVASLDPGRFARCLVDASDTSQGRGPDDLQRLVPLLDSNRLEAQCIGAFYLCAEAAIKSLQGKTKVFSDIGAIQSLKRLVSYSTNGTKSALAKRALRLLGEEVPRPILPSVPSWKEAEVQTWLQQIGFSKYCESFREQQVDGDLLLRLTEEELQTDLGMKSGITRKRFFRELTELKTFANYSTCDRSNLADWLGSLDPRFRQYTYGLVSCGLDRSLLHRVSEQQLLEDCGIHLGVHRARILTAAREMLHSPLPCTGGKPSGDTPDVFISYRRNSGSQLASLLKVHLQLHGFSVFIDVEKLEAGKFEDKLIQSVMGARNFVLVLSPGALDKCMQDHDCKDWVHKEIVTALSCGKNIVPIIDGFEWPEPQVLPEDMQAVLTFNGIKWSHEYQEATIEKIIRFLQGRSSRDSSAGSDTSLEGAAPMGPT
Assay [14] relates to Aerobactin synthetase IucA (Klebsiella pneumoniae). Briefly: inhibition of K. pneumoniae IucA enzyme – biochemical, Tocris library, absorbance (AID 1345561; call rule not given here;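 note: 100% = enzyme without compound and 0% = no enzyme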). The following applies: purified IucA enzyme assay, absorbance (OD) read-out; stronger effect = lower value;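 tested at 8 µM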.
Assay [15] in a line: viability loss with induced miR-34 in A549 – imaging, A549 dox-inducible miR-34, nuclei and caspase counts, primary screen (AID 1347080;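 active = compounds whose cell count with miR-34 switched on is under 0.7 times the count with it off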). The settings on record: A549 miR-34 inducible, Hoechst nuclei count, 48 h.
Assay [16] in a line: galactose survival enhancers in mitochondrial complex I cybrids – cell-based, galactose medium, ATP luminescence, primary screen (AID 1645843;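 active = z-score of at least 1.8 in each of two replicates, scored against plate mean and spread of sample wells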;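 note: positive z means more ATP and so rescue of galactose-driven cybrid death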). The following applies: complex I mutant cybrid cells, 72 h, stronger effect = higher value.
A short description of assay [17]: P. berghei load reduction in hepatocytes – cell-based, HepG2, luciferase luminescence, HepG2 viability, primary screen (AID 624349; in the data active = parasite load remaining mostly below about 12%, no sharp cut-off; inactive = mostly above about 10%;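 note: 100% = mean of DMSO negative control wells on the same plate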). The following applies: P. berghei liver stage in HepG2, luciferase luminescence, concentration not given here; parasite load remaining: stronger effect = lower value; viability: measured here: HepG2 viability without parasites.
Assay [18] in a line: MELAS cybrid and Rieske KO viability enhancers – cell-based, MELAS cybrids, Rieske KO mouse fibroblasts, CellTiter-Glo, primary screen (AID 1508586;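 active = mean z-score across replicates of 1.96 or higher in either the MELAS or the Rieske mutant cell line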;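 note: z relative to plate mean and SD of compound and empty wells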). The settings on record: low glucose.
[19] abbreviates: stronger effect = lower value, cell number ratio, induced over uninduced.
[20] abbreviates: measured here: relative caspase fold change +Dox/-Dox.
Where [21] appears, read: measured here: total cells with miR-34 induction, stronger effect = lower value.
Where [22] appears, read: measured here: total cells without miR-34 induction.

Where “and” joins values, the source holds several entries; their conditions need not be identical. Identical values can stand only once. Records with an inconclusive call do not appear. Calls of active or inactive are those of the source. Cut-off read from the data, not from the text of the source, unless noted: active = nuclear beta-catenin stimulation mostly above about 4.2% (no sharp cut-off); inactive = mostly below about 10%.

As for `O=C(O)C(=O)Nc1cccc(-c2nn[nH]n2)c1`, the nuclear beta-catenin stimulation in [1] (at 10 µM) is 1.3% (inactive); in [1] (stimulation, at 2 µM), 1.9%. The insulin secretion stimulation in assay [2] is 4% (inactive). Moreover, the viability decrease in assay [3] was 19.5% (inactive). Moreover, the tube area decrease in assay [4] is 0.4% (inactive). Further, in [5], the GLP1 secretion stimulation is -3.2% (inactive). Further, the inhibition of viability in assay [6] was -2.9% (inactive). Besides, the viability decrease (inhibition) is 32.2% (inactive) in assay [7] and 9.1% (inactive) in assay [8]. Also, the compound was classed as inactive in assay [9], in assay [10], in [11] and in assay [12].

In the case of `C[C@H]1C[C@H]2[C@@H]3CCC4=CC(=O)C=C[C@]4(C)[C@H]3C(=O)C[C@]2(C)[C@@]1(O)C(=O)CO`, the nuclear beta-catenin stimulation in assay [1] (at 10 µM) was 0.1% (inactive); in assay [1] (stimulation, at 2 µM), 1.2%. Further, the insulin secretion stimulation in assay [2] was 1.5% (inactive). Besides, the viability decrease in assay [3] was 19% (inactive). The tube area decrease in assay [4] was -11% (inactive). Further, the GLP1 secretion stimulation in [5] was 0.7% (inactive). The inhibition of viability in assay [6] is -1.9% (inactive). Moreover, the viability decrease (inhibition) in assay [7] is 0.2% (inactive); in assay [8], 5.4% (inactive). Also, the compound was called inactive in assay [9], in [10], in assay [11] and in assay [12].

As for `Cc1oc(=O)oc1CN1CCN(c2cc3c(cc2F)c(=O)c(C(=O)O)c2n3C(C)S2)CC1` (stereo not drawn), the nuclear beta-catenin stimulation in [1] (at 10 µM) is 0.8% (inactive); in assay [1] (stimulation, at 2 µM), 1.4%. Further, the insulin secretion stimulation in [2] was 1.6% (inactive). Besides, in assay [3], the viability decrease is 35.8% (inactive). Further, the tube area decrease in assay [4] is 4.4% (inactive). Also, the GLP1 secretion stimulation in [5] was 2.3% (inactive). In addition, the inhibition of viability in assay [6] is 38.1% (inactive). Moreover, the results for the viability decrease (inhibition) in assay [7] and in assay [8] were 26.1% (inactive) and 1.4% (inactive), respectively. In addition, the call in assay [9], in assay [10], in assay [11] and in assay [12] was inactive. In addition, the remaining NAD in [13] was 10 nM (inactive).

In general, remaining activity refers to what remains of the control signal, in per cent. Take `O=S1(=O)c2cccc3cccc(c23)N1CCCN1CCN(c2ccc(F)cc2)CC1`: the nuclear beta-catenin stimulation is 1.8% (inactive) in assay [1] (at 10 µM) and 17.7% in assay [1] (stimulation, at 2 µM). Besides, the insulin secretion stimulation in assay [2] was 3.4% (inactive). For the same compound, the viability decrease in assay [3] is 74.5% (active). Moreover, the tube area decrease in assay [4] is -3% (inactive). Moreover, the GLP1 secretion stimulation in assay [5] was 0.3% (inactive). In addition, the inhibition of viability in assay [6] was 104% (active). Further, the figures for the viability decrease (inhibition) in assay [7] and in assay [8] were 136% (active) and 84.5% (active), respectively. In addition, in [14], the remaining activity was 92.7% (inactive). Further, the fold change is 0.902 (inactive) in assay [15] (setting [19]) and 1.69 in assay [15] (setting [20]). Further, the results for the cell count in assay [15] (setting [21]) and in assay [15] (setting [22]) were 7340 and 8140, respectively. Also, in assay [16], the z-score was -0.675 (inactive).

Broadly, the viability is a read-out of living cells in per cent, often relative to untreated cells. In the case of `CC(=O)[C@H]1CC[C@H]2[C@@H]3CC=C4C[C@@H](O)CC[C@]4(C)[C@H]3CC[C@]12C`, the parasite load remaining in [17] was 90.8% (inactive) and 62.2% (inactive) and 6.53% (inactive). Moreover, the viability in assay [17] was 110% and 79.4% and 65.5%. The nuclear beta-catenin stimulation was 3% (inactive) in assay [1] (at 10 µM) and 1.6% in assay [1] (stimulation, at 2 µM). Moreover, in assay [2], the insulin secretion stimulation is -2% (inactive). For the same compound, in assay [3], the viability decrease was 7.55% (inactive). Further, the tube area decrease in assay [4] was 8.7% (inactive). Moreover, in [5], the GLP1 secretion stimulation was 1.9% (inactive). Further, in [6], the inhibition of viability is -2.4% (inactive). The viability decrease (inhibition) in [7] is 82% (active); in assay [8] it was 18.9% (inactive). Further, the result in [9], in assay [10], in assay [11] and in assay [12] was inactive. Moreover, the fold change in assay [15] (setting [19]) is 0.857 (inactive) and 0.834 (inactive); in assay [15] (setting [20]), 1.38 and 1.19. Also, the cell count in assay [15] (setting [21]) is 8970 and 9160; in assay [15] (setting [22]) it was 10500 and 11000. Besides, the z-score in [18] (MELAS cybrid survival, CellTiter-Glo 48 h, stronger effect = higher value) was 0.44 (inactive) and 0.49 (inactive); in [18] (Rieske KO mouse fibroblast survival, CellTiter-Glo 72 h), 0.646 and 0.0253; in assay [16], -1.23 (inactive). The remaining NAD in assay [13] was 10 nM (inactive).
